Laboratory results taken from PubChem BioAssay (NCATS).
A number with no mark means an inactive call. Records with an inconclusive call do not appear. A call without a number means that no potency is given here. Activity calls are given as the source filed them. Calls come from the whole dose curve; as a rule, active = well fitted curve in the direction sought with a large enough effect; inconclusive = small, poorly fitted or top-dose-only effect, or another doubt; inactive = no such curve, though single readings can be large; an effect the other way counts as inactive or inconclusive. Where a SMILES comes first, the peptide text is derived from it.

Assays:
[1] = Primary fluorescence-based thiol-reactive (MSTI) qHTS assay for identification of artifact compounds. (AID 1845221); note: nearly all actives have a fitted effect of over 65% in size; note: potency is the fitted concentration of half-maximal effect;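 for activity change, negative = thiol reactive: series mostly up to about 54 µM; thiol-reactive compounds lower the probe fluorescence signal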
Outline: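 Thiol-reactive compounds detected by quenching of 4 uM MSTI fluorescence (525/598 nm) after 1 h room-temperature dark incubation in PBS pH 7.4, 2% DMSO. qHTS titration; percent inhibition Hill-fitted against Acetyl-MSTI/MSTI controls.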

[2] = system: Nanoluciferase (engineered Oplophorus gracilirostris luciferase); experiment: Primary Nanoluciferase (NLuc) qHTS assay for identification of artifact compounds. (AID 1845222); note: series mostly up to about 54 µM
Outline: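 Diluted conditioned medium from NLuc-expressing S16 cells treated with compounds for 15 min at room temperature, then Nano-Glo substrate added; luminescence read after 5 min. Percent inhibition versus no-enzyme and DMSO controls fitted to 4-parameter Hill equation.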

[3] = Primary redox qHTS assay for identification of artifact compounds. (AID 1845223)
Outline: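 Amplex Red (25 uM) and HRP (250 mU/mL) in HBSS, with compounds for 15 min, then 250 uM DTT for 30 min, room temperature, dark. Fluorescence 525/598 nm read; normalized to DMSO and 10 uM DA3003; Hill fit.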

SMILES	Potency [1]	Potency [2]	Potency [3]	activity change, negative = thiol reactive [1]	activity, negative = inhibition [2]	redox activity (% of DA3003) [3]
CC1=CC(=O)CC(C)(C)C1CCC(C)O[C@@H]1O[C@H](CO)[C@@H](O)[C@H](O)[C@H]1O (some centres not stated)	9.27 µM (active)	inactive	inactive			
O=C(O)CCc1cc2ccoc2cc1O[C@@H]1O[C@H](CO)[C@@H](O)[C@H](O)[C@H]1O	inactive	inactive	inactive			
CSCC[C@H](NC(=O)[C@H](CO)NC(=O)[C@H](CCC(=O)O)NC(C)=O)C(=O)N[C@H](C=O)CC(=O)O (Ac-ESMD-aldehyde)				10.4% [at 11.5 µM]	3.03% [at 11.6 µM]	-1.61% [at 11.5 µM]
COc1ccc(CCC(=O)O)c(O[C@@H]2O[C@H](CO)[C@@H](O)[C@H](O)[C@H]2O)c1	inactive	inactive	inactive			
CN1C(=O)N(c2cc(Cl)cc(Cl)c2)C(=O)[C@@]1(C)Cc1ccc(Br)cc1	inactive	inactive	inactive			
Cn1cc(Nc2cnccc2C(=O)O)c2cccnc21	inactive	inactive	inactive			
C/C=C1/[C@H](O[C@@H]2O[C@H](CO)[C@@H](O)[C@H](O)[C@H]2O)OC=C(C(=O)OC)[C@H]1CC(=O)OCCc1ccc(O)c(O)c1	2.07 µM (active)	inactive	inactive			
COc1ccc(C2(O)c3ccccc3NC(=O)C2OC)cc1 (configuration not stated)	inactive	inactive	inactive			
C[C@H]1[C@H](C)C[C@@H](C(=O)O)C2CC[C@]3(C)C(=CC[C@@H]4[C@@]5(C)CC[C@H](O)C(C)(C)[C@@H]5CC[C@]43C)[C@@H]21 (some centres not stated)	inactive	inactive	inactive			
